Assay results published in the supplement of paper PMC9925115.
± gives the uncertainty stated by the source.

tested on: FLX1; assay: cell viability z-score within plate (CellTiter-Glo), mean of 3 biological replicates; higher = higher viability relative to plate (less growth inhibition); settings: 2 µM; time (hr): 120
Protocol: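 FLX1 fibrolamellar carcinoma cells (DNAJB1-PRKACA fusion), 600 cells/well in 384-well plates, treated with a Selleck kinase inhibitor library (L1200) at 2 uM for 5 days (120 hr); viability by CellTiter-Glo. A z-score was computed within each plate and averaged over three biological replicates.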

Structure (SMILES) | cell viability z-score within plate
Cc1ccccc1CN1C2=NCCN2C(=O)C2=C1CCN(Cc1ccccc1)C2 [TIC10 Analogue] | 0.481 ± 0.4
Cc1ccc(Nc2nccc(N(C)c3ccc4c(C)n(C)nc4c3)n2)cc1S(N)(=O)=O | -0.43 ± 0.49
COc1ccc(COc2cc3oc(=O)c4cc(C(C)O)ccc4c3cc2OC)cc1 (stereo unspecified) [Palomid 529 (P529)] | 0.0682 ± 0.42
C=CC(=O)Nc1ccc2ncnc(Nc3cccc(Br)c3)c2c1 | -1.55 ± 0.85
CS(=O)(=O)c1cccc(CNc2nc(Nc3ccc4c(c3)CCC(=O)N4)ncc2C(F)(F)F)c1 | -2.81 ± 1.3
COc1cc2ncnc(Nc3ccc(Cl)cc3F)c2cc1OC | 1.18 ± 0.67
Cc1ncc(-c2ccnc(Nc3ccc(S(C)(=O)=O)cc3)n2)n1C(C)C | 0.322 ± 0.54
CCn1c2ccccc2c2cc(Nc3ccnc(NCCCN4CCOCC4)n3)ccc21 | 1.38 ± 0.26
O=C(NCCCNc1nc(Nc2cccc(NC(=O)N3CCCC3)c2)ncc1I)c1cccs1 | -0.658 ± 0.97
Cc1cc(C(C)Nc2ccccc2)c2nc(N3CCOCC3)cc(=O)n2c1 (stereo unspecified) | -0.144 ± 0.28
CNC(=O)c1cc(COc2nnc(Nc3ccc(Cl)cc3)c3ccoc23)ccn1 [Telatinib] | -1.65 ± 1.2
C=CC(=O)Nc1cccc(Nc2nc(Nc3ccc(NC4CN(CCF)C4)cc3OC)ncc2C(F)(F)F)c1 | -0.00318 ± 1.3
CCc1cccc(CC)c1NC(=O)N1Cc2[nH]nc(NC(=O)c3ccc(N4CCN(C)CC4)cc3)c2C1 | -0.62 ± 0.28
COc1ccccc1-c1cc(Nc2cccc(CS(N)(=O)=O)c2)ncn1 | 0.545 ± 1.1
CC(C)n1nc(-c2ccc3oc(N)nc3c2)c2c(N)ncnc21 | 0.871 ± 0.17
CNC(=O)c1ccccc1Sc1ccc2c(/C=C/c3ccccn3)n[nH]c2c1 [Axitinib] | 0.834 ± 0.44
